# CIT2-GFP yeast – yeast TOR pathway CIT2-GFP modulation; S. cerevisiae CIT2-GFP strain, flow cytometry, 3 h; 100 means same as DMSO wells; AID 2029; 320,000 compounds, 0.065% hits; GFP response vs DMSO, % at 10 µM;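 active means GFP response relative to DMSO above a set limit, near the screen mean plus 3 SD, cut at about 150% in these data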;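 further: ratio of well median GFP fluorescence to mean of DMSO wells on the plate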
# AGP1-GFP MLPCN – yeast TOR pathway AGP1-GFP modulation | 320,000 compounds, 0.02% hits | AID 2066 | GFP response vs DMSO, % at 10 µM | S. cerevisiae AGP1-GFP multiplex flow cytometry, 3 h; GFP as percent of DMSO wells;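 active means GFP response relative to DMSO above a set limit, near screen average plus 3 SD, cut at about 150% in these data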;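 further: median GFP channel fluorescence of the gated AGP1 strain per well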
# RPL19A TOR yeast – modulators of TOR pathway RPL19A-GFP in S. cerevisiae; percent response vs DMSO, % at 10 µM; 330,000 compounds, 0.3% hits; S. cerevisiae RPL19A-GFP strain, flow cytometry, 3 h; active compounds read low;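 active means percent response vs DMSO below 50%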;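 further: median channel GFP fluorescence of the barcoded RPL19A-GFP strain; ratio of sample median GFP to plate DMSO average so 100% = DMSO; lower means less RPL19A-GFP as with rapamycin TOR inhibition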
# MEP2-GFP yeast – modulators of TOR pathway MEP2-GFP in S. cerevisiae; S. cerevisiae MEP2-GFP strain, flow cytometry GFP, 3 h; 100% = DMSO control level; GFP response vs DMSO, % at 10 µM; 330,000 compounds, 0.51% hits; AID 2016;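 active means GFP response versus DMSO above a set limit, roughly screen mean plus 3 SD, cut at about 180% in these data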;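 further: median GFP fluorescence of the barcode-gated MEP2-GFP cells per well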
# LAP4 TOR yeast – alters LAP4-GFP fluorescence in TOR pathway yeast screen. S. cerevisiae LAP4-GFP multiplex, flow cytometry GFP, 3 h; median GFP as percent of DMSO wells. GFP response vs DMSO, % at 10 µM. 320,000 compounds, 0.34% hits;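 active means GFP response vs DMSO above a set limit, about the screen mean plus 3 SD, cut at about 150% in these data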
# LAP4-GFP pick2 – second confirmation of modulators of TOR reporter LAP4-GFP in yeast; shares compounds with LAP4 TOR yeast; S. cerevisiae LAP4-GFP strain, flow cytometry GFP, 3 h; GFP response vs DMSO, % at 10 µM; 590 compounds, 20% hits; AID 2621;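 active means GFP signal as percent of the solvent control above about 150%, meaning raised reporter expression, limit read from the data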;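 further: ratio of well median GFP fluorescence to plate DMSO mean so 100% = DMSO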
# MEP2-GFP pick2 – second confirmation of modulators of TOR reporter MEP2-GFP in yeast. GFP response vs DMSO, % at 10 µM. shares compounds with LAP4 TOR yeast. S. cerevisiae MEP2-GFP strain, flow cytometry GFP, 3 h. 590 compounds, 10% hits. AID 2622;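 active means GFP signal above 150% of the solvent control wells, that is a rise of more than half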;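 further: median channel GFP fluorescence of all gated yeast cells per well; ratio of median GFP to plate DMSO average so 100% = DMSO level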
# RPL19A-GFP pick2 – reconfirmed modulator of RPL19A-GFP TOR reporter in yeast | shares compounds with LAP4 TOR yeast | S. cerevisiae RPL19A-GFP strain, flow cytometry GFP, 3 h; active compounds read low; 100% means same as DMSO wells | GFP response vs DMSO, % at 10 µM | 590 compounds, 3% hits | AID 2623;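 active means under 65% GFP response relative to DMSO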;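 further: median GFP channel fluorescence per well over the all cells gate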
# CIT2-GFP pick2 – reconfirmed modulator of CIT2-GFP TOR reporter in yeast; shares compounds with LAP4 TOR yeast; S. cerevisiae CIT2-GFP strain, flow cytometry GFP, 3 h; DMSO control wells read 100%; GFP response vs DMSO, % at 10 µM; 590 compounds, 8% hits;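 active means GFP response vs DMSO above about 150%, limit read from the data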;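 further: median green fluorescence per well over all gated yeast cells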
# AGP1 GFP CP2 – yeast AGP1-GFP TOR reporter modulation, second cherry pick; shares compounds with LAP4 TOR yeast; AID 2643; S. cerevisiae AGP1-GFP strain, flow cytometry GFP, 3 h; percent response vs DMSO, % at 10 µM; 590 tested, under 10 active;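 active means over 150 percent of DMSO response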;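 further: median GFP channel fluorescence over all cells without mother daughter split; sample median GFP divided by mean DMSO control so 100% equals DMSO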
# s288c autofluor – yeast s288c autofluorescence artifact, counter-screen; shares compounds with LAP4 TOR yeast; S. cerevisiae s288c, 520 nm autofluorescence, flow cytometry, 3 h; active compounds read high; zero means same as solvent-only cells; fluorescence change (kMESF span) at 33 µM; 610 tested, under 10 active; AID 2757;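 active means fluorescence span over the dose series, or activity score, above about 33, limit read from the data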
# * marks the source's active call; other numbers are inactive results; nt = no result given. Rows were chosen to be rich in hits. Some 0.92% of all compounds tested hit in one or more screens of this group.
SMILES,CIT2-GFP yeast,AGP1-GFP MLPCN,RPL19A TOR yeast,MEP2-GFP yeast,LAP4 TOR yeast,LAP4-GFP pick2,MEP2-GFP pick2,RPL19A-GFP pick2,CIT2-GFP pick2,AGP1 GFP CP2,s288c autofluor
CC(ON1CC1(C(F)(F)F)C(F)(F)F)(C(N)=O)C(N)=O (configuration not stated),96,102,104,106,104,nt,nt,nt,nt,nt,nt
CCCCCCCCn1sccc1=O,86,72,88,98,207*,180*,185*,85,174*,87,1.6
C/C(=C\c1ccc(N(C)C)cc1)[N+](=O)[O-],100,102,102,102,155*,103,93,98,111,99,nt
CCCCCCCCc1ccc(O)cc1,89,97,98,99,111,nt,nt,nt,nt,nt,nt
O=C1C(=O)c2ccccc2-c2ccccc21,81,77,95,99,105,nt,nt,nt,nt,nt,2.1
O=C1NC(=O)C(=Cc2ccc(-c3ccc(Cl)cc3)o2)C(=O)N1,57,66,71,90,263*,198*,123,84,103,89,0.5
O=C1NC(=O)C(=Cc2ccc(-c3ccc(S(=O)(=O)N4CCOCC4)cc3)o2)C(=O)N1,72,89,96,91,108,nt,nt,nt,nt,nt,nt
CC[C@H](C)/C=C(C)/C=C/C1=CC2=C(Cl)C(=O)[C@@](C)(OC(C)=O)C(=O)C2=CO1,74,8,28*,79,75,71,97,29*,77,14,2
O=C1NC(=O)N(Cc2ccc(F)cc2)C(=O)/C1=C/c1cccs1,76,91,88,99,170*,196*,133,76,79,81,0.1
O=S1(=O)N(Cc2ccc(F)cc2)CCCN1Cc1ccccc1Cl,101,108,104,106,108,nt,nt,nt,nt,nt,nt
CN1C(=O)/C(=C/c2ccc(Cl)s2)C(=O)NC1=S,92,70,100,85,118,nt,nt,nt,nt,nt,nt
COc1ccc(Cl)cc1C(=O)C1CCCN(Cc2cnc(C)s2)C1 (configuration not stated),96,99,94,97,98,nt,nt,nt,nt,nt,nt
O=C1NC(=O)N(Cc2ccccc2Cl)C(=O)/C1=C/c1cccs1,77,81,95,83,133,nt,nt,nt,nt,nt,nt
